Measured values published in PubChem BioAssay AID602350 (Broad Institute, 2012).
Results with a measured potency or affinity are listed apart.

Each compound was assayed against Protein disulfide-isomerase (Homo sapiens) (UniProt P07237) (assay: inhibition of PDI-driven insulin aggregation – biochemical, turbidity, absorbance, cherry-picked samples, dose response (AID 602350;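 also: 0% = neutral controls and -100% = rutin hydrate positive control wells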)). Details: recombinant PDI insulin aggregation, absorbance 650 nm, 90 min; series mostly up to 19.5 µM; activity change, negative = inhibition: at the top concentration;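 active = absorbance falls by 30% or more versus neutral controls, with a potency fitted within twice the top valid dose; inconclusive = no clear call, values can overlap the other calls; inactive = change opposite to expected direction, plus the rest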.
Sequence of Protein disulfide-isomerase (Homo sapiens) (P07237 whole entry, looked up): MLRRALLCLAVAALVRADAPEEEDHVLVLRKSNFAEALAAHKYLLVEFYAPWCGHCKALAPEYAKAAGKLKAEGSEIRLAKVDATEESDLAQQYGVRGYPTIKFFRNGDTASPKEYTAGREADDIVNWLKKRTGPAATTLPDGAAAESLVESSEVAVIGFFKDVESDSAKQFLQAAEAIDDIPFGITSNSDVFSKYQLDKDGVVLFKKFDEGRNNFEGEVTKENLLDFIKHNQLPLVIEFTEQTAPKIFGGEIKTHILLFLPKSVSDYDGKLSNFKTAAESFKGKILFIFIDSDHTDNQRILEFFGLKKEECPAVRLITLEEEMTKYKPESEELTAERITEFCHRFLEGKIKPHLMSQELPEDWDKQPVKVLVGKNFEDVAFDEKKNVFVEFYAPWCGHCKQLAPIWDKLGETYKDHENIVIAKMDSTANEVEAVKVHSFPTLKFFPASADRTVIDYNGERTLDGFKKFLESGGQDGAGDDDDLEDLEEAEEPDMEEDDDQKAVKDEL

Activity change, negative = inhibition, inactive:
Cc1ccc(S(=O)(=O)N(C)c2ccc(OC(=O)COc3ccccc3)cc2)cc1 -1.41%
COc1ccc(N(CC(=O)NCCSC2CCCCC2)S(=O)(=O)c2ccccc2)c(OC)c1 -16.7%
CCOC(=O)C1(CCOc2ccccc2)CCN(Cc2ccc(O)cc2)CC1 -1.42%
COc1ccc(C[C@@H]2CN3C(=NC[C@@H]3Cc3ccc(O)cc3)N2C[C@H](C)NC(=O)CCC2CCCCC2)cc1 -19.6%
Cc1noc(C)c1C(=O)OCC(=O)NCCc1ccc(Cl)cc1 19.9%
C[C@@H]1CN([C@H](C)CO)C(=O)Cc2cc(NC(=O)Nc3ccccc3)ccc2O[C@@H]1CN(C)Cc1ccccc1 7.95% [at 21 µM]
CC(C)c1ccc(/C=N/NC(=O)c2ccc(-n3cnnn3)cc2)cc1 12.5%
CCC1Nc2ncnc(N3CCCCC3)c2N(Cc2ccc(C)cc2)C1=O (centres undefined) -9.18%
O=C(/C=C/c1c(F)cccc1Cl)c1ccc(O)cc1 -15.5%
COc1ccc(S(=O)(=O)NC(C)C(=O)Nc2ccccc2F)cc1 (centres undefined) -0.01%
CCCCNC(=O)Nc1ccon1 4.27%
COc1ccc(N(Cc2cc3cc(OC)ccc3[nH]c2=O)C(=O)C2CCCO2)cc1 (centres undefined) 4.45%
CCOc1ccc2nc(SCC(=O)c3ccc(Cl)s3)sc2c1 5.42%
CCS(=O)(=O)c1ccc2oc(SCC(=O)NC(C)C3CC4CCC3C4)nc2c1 (centres undefined) 6.54%
COc1cc2c(cc1OC)C1C(C(=O)Nc3ccccc3N3CCN(C)CC3)c3ccccc3C(=O)N1CC2 (centres undefined) -4.54%
COc1cc(C2C(C#N)=C(N)Oc3cc(O)ccc32)cc(OC)c1OC (centres undefined) -7.09%
CCOC(=O)C1(C)CCCN(C(=O)c2cccc(Cl)c2)C1 (centres undefined) 11.9%
Cc1cccc(NC(=S)NCC23C=CC(O2)C2C(=O)N(c4ccc(Cl)cc4)C(=O)C23)c1 (centres undefined) 19.5%
COc1ccc(C[C@@H]2OC3(C=CC(=O)C=C3)O[C@H]2Cc2ccc(OC)cc2)cc1 -2.56% [at 2.1 µM]
Cc1ccc(CN(c2ccc(C(=O)Nc3ccc4c(c3)OCO4)cc2)S(C)(=O)=O)cc1 8.91%
Nc1ccc(C(=O)NN2C(=O)[C@H](Cl)C2c2ccc(Cl)cc2)cc1 (some centres undefined) -2.02%
COc1cccc(NC(=O)CN(C)C(=O)/C=C/c2cc(OC)ccc2OC)c1 -3.63%
COc1cccc(/C=C2\CCCCC2=O)c1 2.74%
O=C(NCc1ccccc1)c1cc(C2CCCN(C(=O)C3CCCCC3)C2)on1 (centres undefined) 7.02%
CCOC(=O)C1(CCOc2ccccc2)CCN(Cc2cccc(F)c2)CC1 -1.84%
O=C(CCS(=O)(=O)c1ccccc1)N(CCCN1CCOCC1)c1nc2ccccc2s1 -17.5%
CC(=O)c1ccc(OCc2cc(C(=O)N3CCCCC3c3cccnc3)no2)cc1 (centres undefined) 5.63%
Cc1ccc(S(=O)(=O)N2CCC(C(=O)Nc3ccc(S(=O)(=O)N4CCCC4)cc3)CC2)cc1 4.28%
O=C(O)c1ccccc1Cc1ccc(F)c2ccccc12 15.1%
CCOc1ccc(NC(=O)CN(C)C(=O)c2cc(C)nc3ccccc23)cc1OCC 3.17%
CCOC(=O)c1c(CN(C)C)n(-c2ccccc2)c2cc(Br)c(O)cc12 -18.2%
COc1ccccc1NS(=O)(=O)c1cccc(C(=O)NCC2(N3CCCCC3)CCCCC2)c1 10.1%
Cn1nccc1C(=O)Nc1ccc(S(=O)(=O)N2CCCC2)cc1 3.68%
O=C1CC(C(=O)N2CCc3ccccc32)CN1c1ccc(F)cc1 (centres undefined) 5.33%
C[C@@H](C(=O)NCc1ccccc1)N1C(=O)C2CC=CCC2C1=O (some centres undefined) -0.93%
O=C(Nc1nccs1)c1ccc(-c2ccccc2[N+](=O)[O-])o1 15.1%
Cc1noc(C)c1S(=O)(=O)Nc1ccc2c(c1)CC(=O)N([C@H](C)CO)C[C@@H](C)[C@@H](CN(C)S(=O)(=O)c1ccc(F)cc1)O2 -4.77% [at 6.8 µM]
O=C(CN1C(=O)NC2(CCCC2)C1=O)Nc1ccc(C(F)(F)F)cc1 4.1%
Cc1cc(C)cc(CC(=O)N2CCC2(C)C(=O)NS(=O)(=O)c2ccc(Br)cc2)c1 (centres undefined) 2.66%
